TDP1 inh: qHTS Assay for Inhibitors of Tyrosyl-DNA Phosphodiesterase (TDP1); Potency, µM (titrated, usually from 130 µM), without a hit: at the top dose activity change, negative = inhibition, hits mostly inhibitors; recombinant TDP1, AlphaScreen DNA substrate cleavage; actives 0.28% (n = 350,000); also: potency is read from the fitted curve at half-maximal effect; % is scaled to controls: 0 for no effect and ±100 for the full control effect; nearly all actives have a fitted effect of over 40% in size
Target sequence (Q9NUW8 whole entry, looked up): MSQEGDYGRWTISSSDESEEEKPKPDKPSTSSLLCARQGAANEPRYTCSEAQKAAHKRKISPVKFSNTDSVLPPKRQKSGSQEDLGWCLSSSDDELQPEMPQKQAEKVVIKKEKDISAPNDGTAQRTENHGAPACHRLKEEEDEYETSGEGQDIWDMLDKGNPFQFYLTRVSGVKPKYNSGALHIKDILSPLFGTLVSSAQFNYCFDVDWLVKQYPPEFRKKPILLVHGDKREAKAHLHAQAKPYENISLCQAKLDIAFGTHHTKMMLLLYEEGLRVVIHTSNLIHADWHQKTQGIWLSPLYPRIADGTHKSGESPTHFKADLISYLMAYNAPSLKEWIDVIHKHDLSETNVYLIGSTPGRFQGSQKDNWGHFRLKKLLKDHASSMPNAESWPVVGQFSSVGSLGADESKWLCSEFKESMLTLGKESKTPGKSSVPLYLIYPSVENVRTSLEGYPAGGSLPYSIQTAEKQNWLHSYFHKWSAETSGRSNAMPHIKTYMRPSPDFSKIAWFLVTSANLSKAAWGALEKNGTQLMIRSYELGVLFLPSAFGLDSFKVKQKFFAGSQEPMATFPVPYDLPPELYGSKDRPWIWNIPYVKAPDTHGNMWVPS
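Signal: AlphaScreen proximity between streptavidin donor and anti-FITC acceptor beads on intact substrate. Reaction: Tdp1 1 nM, substrate 15 nM final, 5 min RT after 15 min compound preincubation.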
TGFb SMAD3 inh: qHTS for Inhibitors of TGF-b; HepG2 CAGA-GFP TGF-b/SMAD3 reporter, GFP fluorescence, 18 h; TGF-beta stimulated, 500 pg/mL final; Potency, µM (series often up to 46.1 µM), for the others: top-dose activity, negative = inhibition, usual class: inhibitors; actives 1.2% (n = 410,000); AID 588855, 2011; also: potency is read from the fitted curve at half-maximal effect; % is scaled to controls: 0 for no effect and ±100 for the full control effect; nearly all actives have a fitted effect of over 65% in size
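Read-out: total well GFP (ex488/em500-530) summed from mean per-cell fluorescence. Cells: HEPG2 CAGA-GFP, 1% FBS DMEM, 18 h at 37 degrees C with 500 pg/mL final TGF-beta. Unstimulated wells served as the full-inhibition control; stimulated DMSO wells = 0%.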
HepG2 tox: qHTS for Inhibitors of TGF-b: Cytotox Counterscreen | HepG2 CAGA-GFP viability, ATP luminescence, 18 h | Potency, µM (doses to about 46.1 µM), for inactives: at the top dose activity change, negative = cytotoxicity, hits mostly cytotoxic | actives 0.76% (n = 410,000) | AID 588856, 2011; also: potency is read from the fitted curve at half-maximal effect
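CellTiter-Glo luminescence gave cytotoxicity after 18 hours at 37 degrees C. The cells were HepG2 CAGA-GFP in 1% FBS DMEM, stimulated with 500 pg/mL TGF-beta after compound addition. %Activity was normalised to no-cell wells (complete cell-killing) and DMSO (no toxicity), and curves were fitted and classified.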
IL1B secr inh: qHTS for Inhibitors of Inflammasome Signaling: IL-1-beta AlphaLISA Primary Screen; THP-1 LPS/ATP IL-1B secretion, AlphaLISA, 16 h; hits give low values; activity change, % at 57.5 µM; actives 4.7% (n = 360,000); AID 743279, 2014; in the data active = activity change below about -50%; inconclusive = mostly about -30% to -49%; also: % is scaled to controls: 0 for no effect and ±100 for the full control effect
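Secreted IL-1B measured by AlphaLISA bead assay after 16 h compound exposure of THP-1 cells; compounds (final up to 57.5 uM) added 1 h before LPS (250 ng/mL) and ATP (1.25 mM) stimulation; lower signal means less secretion.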
TDP1 cell CPT: qHTS for Inhibitors of human tyrosyl-DNA phosphodiesterase 1 (TDP1): qHTS in cells in presence of CPT. chicken DT40 Tdp1-/-;hTDP1 cells + 20 nM CPT, ATP luminescence, 48 h. Potency, µM (highest dose often 46.2 µM), inactives show top-dose activity change, negative = growth inhibition, most hits filed as inhibitors. actives 12% (n = 420,000). AID 686979, 2013; also: potency is read from the fitted curve at half-maximal effect; % is scaled to controls: 0 for no effect and ±100 for the full control effect; nearly all actives have a fitted effect of over 55% in size
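Cell growth measured by CellTiter-Glo luminescence after a minimum 48 h, 37 C compound exposure with 20 nM CPT in Tdp1-knockout DT40 cells stably expressing hTDP1, seeded 400/well; qHTS titration format.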
TDP1 cell noCPT: qHTS for Inhibitors of human tyrosyl-DNA phosphodiesterase 1 (TDP1): qHTS in cells in absence of CPT; DT40 Tdp1-/- hTDP1 cells, no CPT, ATP luminescence, 48 h; Potency, µM (series often up to 46.2 µM), for the others: top-dose activity change, negative = growth inhibition, actives largely listed as inhibitors; actives 15% (n = 420,000); AID 686978, 2013; also: potency is read from the fitted curve at half-maximal effect; % is scaled to controls: 0 for no effect and ±100 for the full control effect; nearly all actives have a fitted effect of over 55% in size
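Camptothecin absent (DMSO only). Human TDP1-complemented DT40 knockout cells, 400 cells/well, 37 °C for minimum 48 hr; ATP measured via CellTiter-Glo, 30 min dark incubation, luminescence.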
The depositor's hits bear a star; [ ] = another dose, or the depositor's remark. Most compounds without a hit are left out; they make up all but 19% or so of the library. Unless noted, calls follow the shape of the dose curve; as a rule, active = well fitted curve in the direction sought with a large enough effect; inconclusive = small, poorly fitted or top-dose-only effect, or another doubt; inactive = no such curve, though single readings can be large; an effect the other way counts as inactive or inconclusive.

`O=C(Nc1ccc(F)c(Cl)c1)Nc1csc2ccccc12` gave TGFb SMAD3 inh inconclusive, HepG2 tox 13µM*, IL1B secr inh -70*, TDP1 cell CPT 5.2µM* and TDP1 cell noCPT 3.7µM*.
`CCS(=O)(=O)Nc1cc(C(=O)N2CCC[C@H]2CO)c2c(c1)nc(-c1ccccc1)n2C` gave TDP1 cell CPT 13%[9.04 µM] and TDP1 cell noCPT -5%.
CC1CC(C)(C)NC(=S)N1CCCC(=O)Nc1ccc(F)cc1 (centres undefined) was read as TDP1 inh 0%, TGFb SMAD3 inh -12%, HepG2 tox -20%, IL1B secr inh -2, TDP1 cell CPT -26% and TDP1 cell noCPT 18µM*.
C=C(C)C(=O)Nc1cccc(C2=NOC3(C2)C[C@@H](C(N)=O)N(C(=O)c2cc([N+](=O)[O-])cc([N+](=O)[O-])c2)C3)c1 (some centres undefined) was read as TGFb SMAD3 inh 3%, HepG2 tox -17%, IL1B secr inh -18, TDP1 cell CPT -25% and TDP1 cell noCPT 0%.
For COc1ccccc1N1CCN(c2nc3c(S(=O)(=O)c4ccccc4)nnn3c3ccc(Cl)cc23)CC1 the results were TDP1 inh -1%, TGFb SMAD3 inh 12%, HepG2 tox -13%, TDP1 cell CPT 6% and TDP1 cell noCPT -23%.
`COC(=O)c1[nH]c2ccccc2c1NC(=O)CN1CCN(c2cccc(OC)c2)C(C)C1` (centres undefined) gave TDP1 inh 11%, TGFb SMAD3 inh -3%, HepG2 tox -36%, IL1B secr inh -11, TDP1 cell CPT 23µM* and TDP1 cell noCPT 18µM*.
For CCOC(=O)C1(C)CCCN1C(=O)c1ccc(C)cc1 (centres undefined) the results were TGFb SMAD3 inh -20%, HepG2 tox -12%, IL1B secr inh 20, TDP1 cell CPT -24% and TDP1 cell noCPT -17%.
`CC(=O)c1cccc(NC(=O)C(C)OC(=O)c2ccc(-n3cnnn3)cc2)c1` (centres undefined) gave TDP1 inh 0%, TGFb SMAD3 inh -2%, HepG2 tox -3%, IL1B secr inh -5, TDP1 cell CPT inconclusive and TDP1 cell noCPT inconclusive.
`Cc1ccc(C)c(N2CCN(C(=O)c3ccc(N4CCOCC4)c([N+](=O)[O-])c3)CC2)c1` gave TDP1 inh 13%, TGFb SMAD3 inh -22%, HepG2 tox -38%, IL1B secr inh -51*, TDP1 cell CPT inconclusive and TDP1 cell noCPT 16µM*.
`C1=Cc2ccccc2/C1=C\c1cc2c3c(c1)CCCN3CCC2` gave TGFb SMAD3 inh -1%, HepG2 tox -3%, TDP1 cell CPT 1.1µM* and TDP1 cell noCPT 5µM*.
`Cc1ccc(C2CC(=O)N3CN(Cc4ccco4)CSC3=C2C#N)cc1` (centres undefined) gave TDP1 inh 4%, TGFb SMAD3 inh 10%, HepG2 tox 1%, IL1B secr inh 18, TDP1 cell CPT -20% and TDP1 cell noCPT -13%.
`CCOC(=O)N1CCN(C(=O)c2ccc(NS(=O)(=O)c3ccc4[nH]c(=O)[nH]c4c3)cc2)CC1` gave TDP1 inh -10%, TGFb SMAD3 inh -15%, HepG2 tox 2%, IL1B secr inh 2, TDP1 cell CPT 6% and TDP1 cell noCPT 2%.
Screening CCOC(=O)Cn1cc(/C=N/NC(=O)c2cc3ccccc3o2)c2ccccc21 returned TDP1 inh 4%, TGFb SMAD3 inh 18%, HepG2 tox -4%, IL1B secr inh inconclusive, TDP1 cell CPT 0% and TDP1 cell noCPT inconclusive.
`NC(=O)c1ccc(OCC(=O)N2CCNC2=O)cc1` gave TDP1 inh -2%, TGFb SMAD3 inh -4%, HepG2 tox 9%, IL1B secr inh 17, TDP1 cell CPT 16% and TDP1 cell noCPT -1%.
Screening COc1ccccc1N1CCN(C(=O)Nc2ccc([N+](=O)[O-])cc2)CC1 returned TDP1 inh 4%, TGFb SMAD3 inh 5%, HepG2 tox 2%, IL1B secr inh -14, TDP1 cell CPT inconclusive and TDP1 cell noCPT 16µM*.
`C[C@@H]1CN[C@H](CCO)/C1=C\c1ccccc1` gave TGFb SMAD3 inh 2%, HepG2 tox 1%, IL1B secr inh 10, TDP1 cell CPT -4% and TDP1 cell noCPT -28%.
`COC(=O)c1ccc(C(NC(=O)OCc2ccccc2)/C(=C/[C@@H](C)C(=O)NCc2ccc(-c3ccccc3)cc2)c2cccnc2)cc1` (some centres undefined) gave TDP1 inh 12%.
Screening NS(=O)(=O)c1ccc(NC(=O)CN2CCN(Cc3ccccc3)CC2)cc1 returned TDP1 inh 0%, TGFb SMAD3 inh inconclusive, HepG2 tox -4%, IL1B secr inh 24, TDP1 cell CPT -14% and TDP1 cell noCPT -30%.
O=C(Nc1ccccc1)OC1CCC2CC1CCC2OC(=O)Nc1ccccc1 (centres undefined) was read as TDP1 inh -2%, TGFb SMAD3 inh inconclusive, HepG2 tox 4%, IL1B secr inh inconclusive, TDP1 cell CPT 13µM* and TDP1 cell noCPT 12µM*.
Screening Cc1csc(N/N=C\c2cccnc2)n1 returned TDP1 inh 5%, TGFb SMAD3 inh 5%, HepG2 tox -2%, IL1B secr inh 19, TDP1 cell CPT 2.9µM* and TDP1 cell noCPT 5.2µM*.
For NC(=S)N/N=C/c1ccc(-c2ccc(Cl)c(Cl)c2)o1 the results were TDP1 inh 3%, TGFb SMAD3 inh inconclusive, HepG2 tox -35%, IL1B secr inh 21, TDP1 cell CPT 23µM* and TDP1 cell noCPT 13µM*.
Screening Cn1nc(-c2ccc(Cl)cc2)c2cc(C(=O)NCCCN3CCOCC3)sc21 returned TDP1 inh 0%, TGFb SMAD3 inh -19%, HepG2 tox -11%, IL1B secr inh 0, TDP1 cell CPT 16µM* and TDP1 cell noCPT 18µM*.
`Cc1cccc(NC(=S)/N=C(\N)Nc2nc(C)c3ccc(C)cc3n2)c1` gave TDP1 inh 7%, TGFb SMAD3 inh inconclusive, HepG2 tox -8%, IL1B secr inh -6, TDP1 cell CPT 15µM* and TDP1 cell noCPT 12µM*.
